The values that follow come from PubChem BioAssay (NCATS).

Records with an inconclusive call do not appear. Where a call stands in place of a potency, no number is given. Activity calls are given as the source filed them. Calls follow the shape of the dose curve; as a rule, active = well fitted inhibition curve with a large enough effect; inconclusive = small, poorly fitted or top-dose-only effect; inactive = flat fitted curve, though single readings scatter.

Calcium and integrin-binding protein 1 (Homo sapiens), sequence (Q99828 whole entry, looked up): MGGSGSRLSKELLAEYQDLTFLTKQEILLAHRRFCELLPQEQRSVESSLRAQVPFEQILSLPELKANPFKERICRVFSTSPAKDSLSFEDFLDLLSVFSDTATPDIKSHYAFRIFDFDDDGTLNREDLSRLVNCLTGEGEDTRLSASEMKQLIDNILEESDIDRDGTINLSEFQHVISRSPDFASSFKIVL

The assay addresses Calcium and integrin-binding protein 1 (Homo sapiens) (UniProt Q99828). Nature of the assay: Primary qHTS for Identification of Calcium Integrin Binding Protein 1 (CIB1) Competitor (AID 1508620).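 Also: GST tagged CIB1 binding a fluorescein labelled alphaIIb integrin peptide tracer; top concentration of the series differs between compounds.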 The note with it: CIB1-GST / FITC-alphaIIb peptide fluorescence polarization; series mostly up to 114 µM. In short, it runs like this:
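Fluorescence polarization competition: CIB1-GST (1 uM final) preincubated with compound 15 min at room temperature, then FITC-labeled alphaIIb peptide (100 nM final) added for another 15 min. Polarization read at Ex 480/Em 540.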
On to `COc1ccc(-c2ccc3ncnc(NCc4nc(C)cs4)c3c2)cc1OC`, for which the Potency entry is “inactive”.
`c1csc(CNc2ccc(N3CCCCC3)cc2)c1`: the Potency entry was “inactive”.
As for `Cc1cc(-c2ccccc2)n2ncc(C(=O)Nc3ccccc3Sc3ccccc3)c2n1`, the Potency result is “inactive”.
With `Cc1ccnc(NC(=S)N2CCN(c3cccc(C(F)(F)F)c3)C2)c1`, the Potency entry was “inactive”.
The entry for `COc1ccc(C2c3c(N)nc(Cc4ccccc4)nc3Oc3ccc4ccccc4c32)cc1OC` (configuration not stated) is “inactive”; for `FC(F)(F)c1ccccc1-c1nc(NCc2ccc(-c3cccnc3)cc2)c2ccccc2n1` it is “inactive”; for `CS(=O)(=O)Nc1cccc(-c2cc(F)c(S(=O)(=O)N3CCN(S(=O)(=O)c4ccc5c(c4)OCCO5)CC3)cc2F)c1` it is “inactive”.
For the compound `CN(C)c1ccc(-c2csc(N3CCC(C(N)=O)CC3)n2)cc1`, the Potency entry is “inactive”.
As to `CC(C)Oc1cccc(-c2cnc(N3CCC(C(N)=O)CC3)s2)c1`, the Potency entry was “inactive”.
Take `Cc1ccnc(NC(=S)N2CCN(c3cccc(N(C)C)c3)CC2)c1`: the Potency entry was “inactive”.
For `O=C1Nc2ccccc2/C1=C\c1ccc(O)c(F)c1`, the Potency entry is “inactive”.
To `COc1cccc(-c2ccc(CNc3ccc(N4CCN(C(=O)OC(C)(C)C)CC4)cc3)o2)c1` belongs “inactive”.
The entry for `Cc1ccnc(NC(=S)N2CCN(c3ccccc3C(F)(F)F)CC2)c1` is “inactive”.
As for `CCC(=O)NC(c1cccs1)c1cc([N+](=O)[O-])c2cccnc2c1OC` (configuration not stated), the Potency result was “inactive”.
On to `CC(=O)Nc1sc2c(c1-c1ccc(N[S+](C)(=O)[O-])cc1)CCNC2`, for which the Potency result was “inactive”.
Regarding `O=C(Nc1ccc(Cl)c(C(F)(F)F)c1)Nc1nnc(-c2cccnc2)s1`, the Potency entry is “inactive”.
To `Cc1cc(C)nc(NC(=S)N2CCN(c3ncnc4sccc34)CC2)c1` belongs “inactive”; to `O=C1CCc2cc(S(=O)(=O)Nc3ccc4ncccc4c3)ccc2N1`, “inactive”; to `CC(=O)N1CCN(c2ccc(NCc3ccc(-c4ccc(Br)cc4)o3)cc2)CC1`, “inactive”.
Take `O=C(c1ccc2c(c1)ncn2-c1cccc(Cl)c1)N1CCCCC1`: the Potency entry is “inactive”.
`O=C1c2ccccc2C(=O)N1c1ccc2ncccc2c1`: the Potency entry was “inactive”.
In the case of `Cc1c(P(=S)(c2ccccc2)c2ccccc2)c2ccccc2n1C(=O)NCc1ccc(F)cc1`, the Potency entry is “inactive”.
